# An excerpt weighted towards active compounds, which were near 9.4% of everything screened.
# ELG1 genotoxic: induces genotoxicity in HEK293T cells with luciferase-tagged ELG1; HEK293T ELG1-luciferase reporter, luminescence, 16 h; Potency, µM (doses to about 46 µM), inactives show at the top dose activity change, positive = activation, most hits filed as activators; 330,000 compounds, 1.3% hits; note: % of control where 0% means no effect; nearly all actives have a fitted effect of over 60% in size
#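 DMSO vehicle served as control against compound-treated ELG1-luciferase HEK293T cells; exposure lasted 16 hr at 37 °C and 5% CO2, followed by ONE-Glo luminescence detection after 30 min.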
# ELG1 repair inh: ELG1-dependent DNA repair inhibition. HEK293T ELG1-luciferase reporter, luminescence, 16 h; DNA damage induced by 5-fluorouridine. Potency, µM (titrated, usually from 46.1 µM), inactives show top-dose activity change, negative = inhibition, usual class: inhibitors. 330,000 compounds, 2.3% hits. AID 504467; note: % is set by controls: 0 for no effect and ±100 for the full control effect; nearly all actives have a fitted effect of over 55% in size
#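 Step one: seed 2,000 cells per well. Step two: pin-transfer compound or DMSO alongside 5-fluorouridine. Step three: incubate 16 hr, 37 °C, 5% CO2. Step four: add ONE-Glo, wait 30 min, read luminescence.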
# NPC1 prom act: NPC1 promoter activation; Huh7 NPC1 promoter luciferase reporter, 24 h; Potency, µM (doses to about 9.22 µM), without a hit: at the top dose activation, most hits filed as activators; 320,000 compounds, 2.4% hits; note: % of control where 0% means no effect; nearly all actives have a fitted effect of over 60% in size
#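 Cells: Huh7 expressing luciferase under the NPC1 promoter, 1500/well. Seeded 2 h, compound added, incubated 24 h at 37 °C. Luciferase reagent, 10 min ambient, then luminescence.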
# SMN2 splice enh: SMN2 splice variant enhancement; HEK293 SMN2-luciferase splicing reporter, luminescence, 30-36 h; Potency, µM (doses to about 46.1 µM), for inactives: at the highest dose activity change, positive = activation, usual class: activators; 210,000 compounds, 2.8% hits; note: % of control where 0% means no effect; nearly all actives have a fitted effect of over 55% in size
#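 HEK293 cells carry an SMN2 minigene-luciferase reporter in which exon 7 inclusion puts luciferase in frame. Cells were seeded at 2000 cells/well, attached for 10-12 hours, then exposed to compounds for 30-36 hours at 37C before ONE-Glo luminescence.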
# FLuc modulator: inhibits or activates purified firefly luciferase, miR-21 counter-screen | P08659 | purified FLuc, Km substrates, luminescence inhibition | Potency, µM (series often up to 57.5 µM), for inactives: at the top dose activity change, negative = inhibition, actives largely listed as inhibitors | 360,000 compounds, 6.9% hits | AID 588342;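 note: plate controls were vehicle for no effect and reference inhibitor for full effect; nearly all actives have a fitted effect of over 55% in size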
# Target sequence (P08659 whole entry, looked up): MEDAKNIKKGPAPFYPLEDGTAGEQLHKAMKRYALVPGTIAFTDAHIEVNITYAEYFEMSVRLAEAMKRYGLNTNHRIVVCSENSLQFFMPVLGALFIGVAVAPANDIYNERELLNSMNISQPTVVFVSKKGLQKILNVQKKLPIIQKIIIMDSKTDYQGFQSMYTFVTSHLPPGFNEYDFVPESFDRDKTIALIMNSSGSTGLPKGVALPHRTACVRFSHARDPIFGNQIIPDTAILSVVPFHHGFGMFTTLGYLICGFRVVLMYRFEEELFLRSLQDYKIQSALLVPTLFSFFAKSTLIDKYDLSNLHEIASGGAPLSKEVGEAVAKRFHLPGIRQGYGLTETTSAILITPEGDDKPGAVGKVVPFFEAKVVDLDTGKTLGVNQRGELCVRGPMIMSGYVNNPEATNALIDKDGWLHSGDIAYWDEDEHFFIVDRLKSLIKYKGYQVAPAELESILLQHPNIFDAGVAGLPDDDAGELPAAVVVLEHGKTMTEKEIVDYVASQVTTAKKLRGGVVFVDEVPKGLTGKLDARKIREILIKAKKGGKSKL
#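 Purified P. pyralis luciferase, 10 nM final, with Km-level 10 uM D-luciferin and 10 uM ATP in 50 mM Tris acetate pH 7.5, 10 mM Mg acetate, 0.01% Tween-20, 0.05% BSA; 6-point qHTS titration about 60 µM downward; luminescence read.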
# Rab9 prom act: activates the Rab9 promoter; Huh7 Rab9 promoter-luciferase reporter, luminescence, 24 h; Potency, µM (titrated, usually from 9.22 µM), inactives show at the highest dose activation, negative = inhibition, usual class: activators; 320,000 compounds, 2.8% hits; AID 485297; note: % of control where 0% means no effect; nearly all actives have a fitted effect of over 60% in size
#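 Stable Rab9-luc Huh7, 1500 cells/well, 2 h settle; cmpd in DMSO, 24 h, 37 °C/5% CO2; luciferase reagent 10 min RT; luminescence.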
# * hit, by the source's call; ? = inconclusive; nt = no result given; [ ] = remark or other dose. Calls come from the whole dose curve; as a rule, active = well fitted curve in the direction sought with a large enough effect; inconclusive = small, poorly fitted or top-dose-only effect, or another doubt; inactive = no such curve, though single readings can be large; an effect the other way counts as inactive or inconclusive. Potency is the fitted concentration of half-maximal effect.
SMILES,ELG1 genotoxic,ELG1 repair inh,NPC1 prom act,SMN2 splice enh,FLuc modulator,Rab9 prom act
Cc1ccc(-n2c(C)cc(C(=O)CN3CCCCC3)c2C)cc1,12%,?,-3%,-32%,?,0%
CC(=O)Nc1ccc(Nc2ncnc3c2cnn3-c2cccc(C)c2)cc1,10%,?,2.8µM*,?,-15%,3.2µM*
Cc1ccccc1N=C1NN=C(c2ccccc2F)CS1,18%,?,?,11µM*,21µM*,?
O=C1NCCC/C1=N/Nc1ccc(F)cc1,?,27%,-1%,8%,-5%,-1%
Cc1cc(=O)[nH]c2ccc(S(=O)(=O)Nc3ccccc3)cc12,23µM*,?,-4%,nt,5%,-1%
COc1cccc([C@@H]2Oc3ccc(Br)cc3C(=O)[C@H]2OC(=O)N[C@H]2CCCc3ccccc32)c1,nt,nt,nt,4%,nt,nt
Nc1nnc(/C=C/c2ccccc2)s1,?,?,?,nt,24µM*,?
Cc1nc2cc(-c3ccc(Br)cc3)[nH]n2c(=O)c1Cl,16µM*,?,?,nt,9.5µM*,2.5µM*
Nc1ncnc2c1nc(Br)n2[C@@H]1O[C@H]2COP(=O)(O)O[C@@H]2[C@@H]1O,nt,nt,nt,-17%,nt,nt
c1ccc(Nc2ncnc3c2oc2ccccc23)cc1,nt,nt,nt,0%,21µM*,nt
CNc1ccccc1C(C)(C)c1cc(-c2cccc([N+](=O)[O-])c2)no1,-6%,1.5µM*,-1%,-47%,0%,-8%
COc1ccc(NC(=O)N2CCCC3(CCN(C(=O)c4cnccn4)CC3)C2)cc1,nt,nt,nt,6%,nt,nt
O=C1c2cccc(OCC(=O)N3CCCc4ccccc43)c2CCN1Cc1cccnc1,-18%,7.3µM*,-12%,-59%,-5%,-14%
O=C(NCCc1ccccc1)c1ccco1,?,?,?,13µM*,?,?
C(=N\Nc1ccccn1)/c1c[nH]c2ccccc12,?,?,-3%,nt,15µM*,28%
CC(=O)c1ccc(NC(=O)Cn2ncc3c(C)n(Cc4ccc(F)cc4)c(C)c3c2=O)cc1,nt,nt,nt,1%,-13%,nt
O=C(c1ccc(-c2nc3ccccc3s2)o1)N1CCN(c2ccccc2O)CC1,-9%,-7%,?,nt,17µM*,?
CCOC(=O)c1c(S(=O)(=O)N2CCCC(C(=O)Nc3cccc(Cl)c3)C2)c(C)n(C)c1C (centres undefined),nt,nt,nt,nt,0%,nt
Cc1ccc(C)c(Cn2c3ccccc3c3cnn(CC(=O)NC(C)CCc4ccccc4)c(=O)c32)c1 (centres undefined),nt,nt,nt,12%,0%,nt
CC(C)c1ccc(OCC(=O)N2CCCCCC2)c(Br)c1,?,?,?,25%,21µM*,2.8µM*
Oc1c(C(c2ccccc2)N2CCOCC2)sc2nc(-c3ccco3)nn12 (centres undefined),nt,nt,nt,nt,-3%,nt
COc1ccc(-c2cc(C(=O)Nc3cccnc3)no2)cc1OC,?,?,2.2µM*,3%,19µM*,?
COc1ccc(S(=O)(=O)Nc2ccc3c(c2)OCO3)cc1,-5%,0%,-1%,-11%,-11%,-1%
CCOC(=O)c1cc(-c2ccccc2)n(CCC(=O)Nc2ccc(C(F)(F)F)cc2)c1C,nt,nt,nt,nt,2%,nt
COc1cc(-c2cc(C(=O)N3CCCCCC3)c3ccccc3n2)cc(OC)c1OC,1%,-9%,-4%,nt,-10%,-34%
COc1ccc(NC(=O)N(Cc2cccs2)Cc2cc3cc4c(cc3[nH]c2=O)OCO4)cc1,-7%,21µM*,-3%,-6%,?,2%
c1ccc(Oc2nc(-c3ccccn3)nc3ccccc23)cc1,-17%,?,1%,nt,-15%,-5%
CCS(=O)(=O)c1ccc(O)c(NC(=O)Nc2ccc(C(C)(C)C)cc2)c1,-13%,15µM*,-1%,nt,-19%,-7%
Cc1ccc(Cl)cc1N1CCN(C(=O)CN(C2CCCCC2)S(C)(=O)=O)CC1,-5%,18µM*,-7%,-92%,6%,-13%
